In all, about 1,000 compounds went through this assay and about 25 (2%) were called active.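 The calls were made as follows: active = fitted rise in melting shift crosses a set limit at or below the top valid dose tested; inconclusive = flat fit at mid-level activity, or a poor quality fit; inactive = the rest.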 Only a sample is shown.

Outcome data for 25 compounds are collected here from PubChem BioAssay AID720646 (Broad Institute, 2013).

Chain of Fibroblast growth factor 22 (Homo sapiens) (Q9HCT0 whole entry, looked up): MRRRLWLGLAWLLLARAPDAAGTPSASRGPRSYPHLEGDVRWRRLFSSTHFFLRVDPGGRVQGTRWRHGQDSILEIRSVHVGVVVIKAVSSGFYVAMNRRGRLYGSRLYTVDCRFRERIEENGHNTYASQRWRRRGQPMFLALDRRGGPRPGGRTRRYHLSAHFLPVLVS

This experiment has as its target Fibroblast growth factor 22 (Homo sapiens) (UniProt Q9HCT0). Kind of experiment: binders of human FGF22 protein, dose response, FGF22 synaptogenesis inhibitor project, biophysical, thermal shift, cherry-pick retest (AID 720646). The settings on record: recombinant FGF22 thermal shift, SYPRO orange fluorescence; series mostly up to 38 µM.
Take `O=C(N/N=C/c1ccc(OCc2ccccc2)cc1)c1ccc(O)cc1`: the result was inactive. The result for `CN1C(=O)c2cc(NC(=O)c3cccc(F)c3)ccc2OC[C@@H]2O[C@H](CC(=O)N3CCc4ccccc4C3)CC[C@@H]21` reads “inactive”; that for `CNC[C@@H]1Oc2ccc(NC(=O)C3CCCCC3)cc2C(=O)N([C@@H](C)CO)C[C@H]1C`, “inactive”.

Regarding `O=C(c1ccccc1F)N1CC(=O)N2[C@H](C1)[C@H](c1ccc(-c3ccc(F)cc3)cc1)[C@@H]2CO`, the result was inactive.

`CCCCN1CC(N2CCN(Cc3cccc(C)c3)CC2)CS1(=O)=O` (stereo not given): the result was inactive.

Regarding `O=C(Cc1cccnc1)N[C@H]1CC[C@H](CCn2cc(-c3ccccc3F)nn2)O[C@H]1CO`, the outcome was inactive. In the case of `CC(=O)NC[C@@H]1[C@@H](c2ccccc2)[C@@H](CO)N1C(=O)Cc1cccnc1`, the result was inactive. Turning to `O=S(=O)(ON(c1ccccc1)S(=O)(=O)c1ccccc1)c1ccccc1`, the result was inactive. Regarding `O=C1C=CCCN1C(=O)/C=C/c1ccc(F)cc1`, the result was inactive. Next, `CC(=O)N1c2ccc(S(=O)(=O)N3CCC(C(=O)NCc4ccc(F)cc4)CC3)cc2CC1C` (stereo not given): “inactive”; `CCCOc1ccc(NC(=O)CC2C(=O)N(C)C(=S)N2Cc2ccc3c(c2)OCO3)cc1` (stereo not given): “inactive”; `Cc1cccc(S(=O)(=O)N2C[C@@H](O)COC[C@H]3O[C@H](CC(=O)Nc4ccc(-c5ccccc5)cc4)CC[C@@H]32)c1`: “inactive”. Regarding `Cc1c(CCO)sc[n+]1CC(=O)OC12CC3CC(CC(C3)C1)C2`, the result was inactive.

`COc1cc(NC(=O)c2ccc3c(c2)OCO3)ccc1NC(=O)c1cccs1`: the outcome was inactive. Next, `O=C(N[C@@H]1C=C[C@H](CC(=O)N2CCCCC2)O[C@H]1CO)c1cccc(F)c1`: “inactive”; `CS(=O)(=O)c1ccc2nc(NC(=O)c3ccc(Cl)nc3)sc2c1`: “inactive”. Turning to `CC(=O)Nc1ccc(S(=O)(=O)N(CCc2ccccc2)CC(=O)N/N=C/c2ccc(C(=O)O)cc2)cc1`, the result was inactive. The result for `COCCN(C(=O)C(C)C)c1nnc(-c2ccc(C(C)(C)C)cc2)s1` reads “inactive”; that for `Cc1ccc(NC(=O)Nc2cccnc2)cc1`, “inactive”; that for `CN1C(=O)c2cccc3c(N)ccc(c23)C1=O`, “inactive”.

On to `O=C(N/N=C/c1ccc([N+](=O)[O-])cc1)c1c[nH]c2ccccc12`, for which the result was inactive. `O=C(Nc1ccccc1F)N1[C@H](CO)[C@H]2c3ccccc3NC[C@H]21`: the outcome was inactive. Regarding `C[C@@H]1CN([C@@H](C)CO)S(=O)(=O)c2ccc(-c3ccncc3)cc2O[C@@H]1CN(C)C(=O)Nc1ccc(F)cc1`, the result was inactive. `O=C(NN1C(=O)C2C3C=CC(O3)C2C1=O)c1ccccc1` (stereo not given): the result was inactive. As to `COc1ccccc1C(=O)NNC(=O)c1ccc(NC(=O)c2ccccc2)cc1`, the outcome was inactive.
